Results: PubChem BioAssay (NCATS)
Inconclusive results are not listed. A number with no mark means an inactive call. Calls follow the shape of the dose curve; as a rule, active = well fitted inhibition curve with a large enough effect; inconclusive = small, poorly fitted or top-dose-only effect; inactive = flat fitted curve, though single readings scatter.

biological target: Calcium and integrin-binding protein 1 (Homo sapiens) (UniProt Q99828); assay: Primary qHTS for Identification of Calcium Integrin Binding Protein 1 (CIB1) Competitor (AID 1508620); details: CIB1-GST / FITC-alphaIIb peptide fluorescence polarization; series mostly up to 114 µM; activity change, negative = inhibition: at the top concentration;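 also: GST tagged CIB1 binding a fluorescein labelled alphaIIb integrin peptide tracer; top concentration of the series differs between compounds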
Procedure, shortened: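 CIB1-GST (1 uM final) and compound incubated 15 min at room temperature before adding FITC-alphaIIb peptide tracer (100 nM final). Competition for binding read by fluorescence polarization (ex 480, em 540) after another 15 min at room temperature.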
% is scaled to controls: 0 for no effect and ±100 for the full control effect.

Chain of Calcium and integrin-binding protein 1 (Homo sapiens) (Q99828 whole entry, looked up): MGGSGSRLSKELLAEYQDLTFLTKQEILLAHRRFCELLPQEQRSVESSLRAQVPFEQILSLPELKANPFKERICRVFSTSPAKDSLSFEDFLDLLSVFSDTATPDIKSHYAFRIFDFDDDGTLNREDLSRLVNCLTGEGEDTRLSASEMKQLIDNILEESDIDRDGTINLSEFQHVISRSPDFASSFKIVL

Row | SMILES | activity change, negative = inhibition
1 | O=C(Nc1cccc(C(F)(F)F)c1)Nc1ccc(Br)cc1-c1nn[nH]n1 | -11%
2 | C[C@H]1CC[C@@]2(OC1)O[C@H]1CC3C4CC[C@H]5C[C@@H](O)CC[C@]5(C)C4=CC(=O)[C@]3(C)[C@H]1[C@@H]2C (stereo not given in full) | 3.35% [at 57.7 µM]
3 | Cc1ccccc1C(C(=O)NC1CCCCC1)N(C(=O)Cn1cnc2ccccc21)c1cccc(F)c1 (stereo not given) | 9.23%
4 | COc1cc2c(cc1NS(=O)(=O)c1ccc(Br)cc1C)n(C)c(=O)n2C | 5.05%
5 | C/C=C(/C=C(C)/C=C/C=C/C=C(\C)C(=O)C12OC1C(O)(CCO)NC2=O)C(=O)OC (stereo not given) | -1.87% [at 57.7 µM]
6 | C=CCC1=C[C@]2(OC)[C@H](C)[C@@H](c3ccc4c(c3)OCO4)O[C@]2(OC)CC1=O | -7.86% [at 57.7 µM]
7 | O=C(Nc1ccn(Cc2ccc(O)cc2C(F)(F)F)n1)c1c(F)cccc1F | 5.17%
8 | CCOC(=O)c1csc(Nc2ccc(Cl)cc2)n1 | -0.012%
9 | CN1CCc2cc3c(cc2C(=O)Cc2cc4c(cc2C1)OCO4)OCO3 | -2.23% [at 57.7 µM]
10 | C[C@@H](NC(=O)[C@H](O)c1cc(F)cc(F)c1)C(=O)N[C@@H]1C(=O)N(C)c2ccccc2-c2ccccc21 | 3.52%
11 | COc1ccc2cc(-c3cc(-c4cc(Cl)cc(Cl)c4)nn3C(C)c3ccc(C(=O)NCCC(=O)O)cc3)ccc2c1 (stereo not given) | 4.36%
12 | CCCN1CCC=C(c2cc(-c3ccc(C)cc3)no2)C1 | 1.16%
13 | Cc1nc2cc(C(=O)NCc3ccccn3)nn2c(C)c1Cc1cccc(Cl)c1 | -2.57%
14 | O=C(Nc1ccccc1C(=O)Nc1ccc(CCO)cc1)c1ccc([N+](=O)[O-])cc1 | -0.0606%
15 | C/C=C/C1=CC2=C(CO1)C(=O)C(C)(OC(=O)c1c(C)cc(O)cc1OC)C(O)C2 (stereo not given) | -3.5% [at 57.7 µM]
